For seven compounds, outcome and AC50 results are on record in PubChem BioAssay (EPA / NIEHS).

Records with an inconclusive call do not appear. The source holds several records for some structures; these can differ, active in one and inactive in another. Activity calls are given as the source filed them. Rule for the calls, unless noted: active = hit-call score of the fitted dose curve at least 0.9, where 1 is the maximum; inactive = score below 0.9.

Assay [1] in a line: CCTE_Simmons_MITO_inhib_resp_rate: CCTE's HepG2 Seahorse XF Respirometric Screening Assay at Inhibited Respiratory State [full ETC block], Simmons Lab (AID 2284006). The conditions noted are these: actives raise or lower the signal. An outline of the steps: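 Test chemicals at seven final concentrations (125 nM–100 uM) in three biological replicates, with DMSO as vehicle. HepG2 oxygen consumption was then tracked on a Seahorse XF96 for 72 min through FCCP and rotenone/antimycin A phases, with the inhibited-phase rate as the endpoint.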

Assay [2] is described as follows: CCTE_Simmons_MITO_viability: CellTiter-Glo Viability Assessment for CCTE's HepG2 Seahorse XF Respirometric Screening Assay [post-hoc], Simmons Lab (AID 2284007; active = hit-call score of the fitted dose curve at least 0.9, where 1 is the maximum;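 for AC50: cells exposed to chemical for 90 min before the ATP read; actives lower ATP signal relative to DMSO baseline meaning reduced viability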). An outline of the steps:
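Post-hoc viability check on the HepG2 respirometry plates: luciferase-based ATP signal measured once, after 90 min compound exposure spanning 125 nM–100 uM final. Activity was referenced to DMSO as baseline.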
For orientation: Cellular ATP, detected with luciferase, serves as a proxy for viable cell number.

Assay [3] is described as follows: CCTE_Shafer_MEA_acute_firing_rate_mean: CCTE's Neural Acute Assay for Mean Firing Rate, Shafer Lab (AID 2284009).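 Note: analyzed for loss of signal so actives lower firing rate relative to DMSO.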 An outline of the steps:
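Primary rat cortical neurons on 16-electrode MEA wells were exposed on DIV 13 or 15 to compound (0.03-40 uM). Spike counts per recording time, averaged over electrodes, were compared between 40-min baseline and 40-min post-exposure recordings as percent change.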

The nature of assay [4]: CCTE_Harrill_HTTr_Viability_MCF7: CCTE's 6-hour Cell Viability Assessment for the High-Throughput Transcriptomics (HTTr) Platform, in MCF-7 cells cultured in DMEM + 10% fetal bovine serum, Harrill Lab (AID 2284010). An outline of the steps: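 Eight-point concentration series, six-hour exposure. Propidium iodide exclusion imaged to assess membrane integrity as a cytotoxicity readout; bidirectional fitting was done with DMSO as negative control and activity baseline.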

A short description of assay [5]: CCTE_Harrill_HTTr_Apoptosis_MCF7: CCTE's 6-hour Apoptosis Assessment for the High-Throughput Transcriptomics (HTTr) Platform, in MCF-7 cells cultured in DMEM + 10% fetal bovine serum, Harrill Lab (AID 2284011). In short, it runs like this:
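Cells are dosed with test chemicals at eight concentrations and imaged 6 hours later for caspase-3/7 activity using a green fluorogenic detection reagent. Activity is fitted in both directions against DMSO controls.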

Assay [6] can be described thus: CCTE_Harrill_HTTr_CellCount_MCF7: CCTE's Cell Proliferation Assessment for the High-Throughput Transcriptomics (HTTr) Platform, Harrill Lab (AID 2284012; active = hit-call score of the fitted dose curve at least 0.9, where 1 is the maximum;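 note: count of Hoechst-stained nuclei per well by high-content imaging in MCF-7 cells; cells exposed to compound for six hours; intended direction is loss of nuclei count meaning fewer cells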). In short, it runs like this:
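For this full-screen endpoint, MCF-7 cultures received eight compound dilutions for six hours. Well nuclei counts from Hoechst imaging were analyzed relative to DMSO.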

A short description of assay [7]: CCTE_Shafer_MEA_acute_burst_duration_mean: CCTE's Neural Acute Assay for Mean Burst Duration, Shafer Lab (AID 2284014).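 Note: hits are decreases in mean burst duration relative to DMSO controls.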 In short, it runs like this: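 Mean burst duration was compared between a 40 min baseline and a 40 min recording in the presence of compound (0.03-40 uM, 37 C), giving percent change per well. Cultures were rat cortical neurons at DIV 13 or 15; wells needed ≥10 active electrodes.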

Assay [8] in a line: CCTE_Shafer_MEA_acute_per_burst_spike_number_mean: CCTE's Neural Acute Assay for Average Number of Spikes Per Burst, Shafer Lab (AID 2284015).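 Note: hits are decreases in mean spikes per burst versus baseline.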 An outline of the steps: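 Percent change in mean spikes per single-electrode burst is compared between a 40 min baseline and a 40 min recording with compound (0.03-40 uM). Cultures were rat cortical neurons on MEA plates at DIV 13 or 15, recorded at 37 C, with DMSO as the negative control.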

The nature of assay [9]: CCTE_Shafer_MEA_acute_interburst_interval_mean: CCTE's Neural Acute Assay for Mean Interburst Interval, Shafer Lab (AID 2284016).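 Note: percent change of mean interburst interval versus each well's own pre-dose baseline; curves fitted for decrease in interburst interval relative to DMSO.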 An outline of the steps:
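Percent change in mean single-electrode interburst interval was calculated per well from 40 min recordings before and after compound (0.03-40 uM). Recordings were made at 37 C on rat cortical cultures at DIV 13 or 15, with spikes detected at 8x rms threshold.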

Assay [10] is described as follows: CCTE_Shafer_MEA_acute_burst_percentage_mean: CCTE's Neural Acute Assay for Percentage of Spikes in a Burst, Shafer Lab (AID 2284017).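 For AC50: curve fitted for loss of signal so potency reflects decreased burst percentage.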 In short, it runs like this:
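Well-level mean burst percentage from a 40-min recording after compound (0.03-40 uM) expressed as percent change from a 40-min baseline at 37C. Cultures: primary rat cortical neurons on MEA, dosed on DIV 13 or 15; fitted downward relative to DMSO.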

Assay [11] can be described thus: CCTE_Shafer_MEA_acute_burst_percentage_std: CCTE's Neural Acute Assay for Standard Deviation of Burst Percentage, Shafer Lab (AID 2284018).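 Note: fitted in the negative direction so actives lower burst percentage SD.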 In short, it runs like this:
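Value is percent change from baseline in the across-electrode SD of spikes-in-bursts percentage, wells with >/= 10 active electrodes. Acute 40-min exposure to 0.03-40 uM on DIV 13 or 15 rat cortical cultures, recorded at 37 C after 40-min baseline.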

The nature of assay [12]: CCTE_Shafer_MEA_acute_per_network_burst_spike_number_mean: CCTE's Neural Acute Assay for Average Number of Spikes in a Network Burst, Shafer Lab (AID 2284019).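 For AC50: curve fitted for loss of signal so actives reduce spikes per network burst.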 An outline of the steps: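 Percent change from baseline in mean spikes per network burst, spikes detected at 8x rms noise. Each compound at 0.03-40 uM in at least three wells of rat cortical cultures, recorded 40 min before and 40 min during exposure.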

A short description of assay [13]: CCTE_Shafer_MEA_acute_per_network_burst_spike_number_std: CCTE's Neural Acute Assay for Standard Deviation of Number of Spikes in a Network Burst, Shafer Lab (AID 2284020).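 Note: fitted for decrease in spike-number SD versus DMSO so actives lower it.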 In short, it runs like this: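 Endpoint: percent change from 40 min baseline in standard deviation of spikes per network burst, after 40 min compound exposure (0.03-40 uM, 37 C). Cortical rat neurons on MEA at DIV 13 or 15; spikes detected at 8x rms noise, 300-5000 Hz band-pass.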

Assay [14] can be described thus: CCTE_Shafer_MEA_acute_per_network_burst_electrodes_number_mean: CCTE's Neural Acute Assay for Mean Number of Electrodes in a Network Burst, Shafer Lab (AID 2284021).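 Note: curves fitted for decreases only so hits reduce electrodes per burst.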 In short, it runs like this:
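Cultures of rat cortex neurons were exposed on DIV 13 or 15 to compounds at 0.03-40 uM in at least three wells each. Activity over 40 min before and 40 min after exposure at 37 C gave the percent change in electrodes per network burst.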

The nature of assay [15]: CCTE_Shafer_MEA_acute_network_burst_percentage: CCTE's Neural Acute Assay for Percentage of Network Bursts, Shafer Lab (AID 2284022).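 For outcome: rat primary cortical neuron networks on multiwell MEA recorded 40 min.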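 Note: curves fitted for loss so actives lower network burst percentage.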 An outline of the steps:
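Cortical neurons from rat were grown over microelectrode arrays and used on day 13 or 15 in vitro. Wells with at least 10 active electrodes received test chemical at 0.03-40 uM. Activity during 40 min of exposure was compared with the preceding 40-min baseline.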

Assay [16] is described as follows: CCTE_Shafer_MEA_acute_cross_correlation_area: CCTE's Neural Acute Assay for Area of Cross Correlation, Shafer Lab (AID 2284024).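 For outcome: rat primary cortical neuron networks on 48-well MEA at DIV 13 or 15 with 40 min exposure.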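 Note: area under pooled inter-electrode spike cross-correlation near zero lag as percent change from own baseline; curves fitted for loss of cross-correlation area so actives lower synchrony.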 An outline of the steps:
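Acute exposure of mature rat cortical networks (day 13 or 15 post-plating) to 0.03-40 uM compound. Spontaneous spiking on MEA, 40 min pre- and post-dose at 37 C.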

Assay [17] can be described thus: CCTE_Shafer_MEA_acute_cross_correlation_HWHM: CCTE's Neural Acute Assay for Cross Correlation at Half Width at Half Maximum, Shafer Lab (AID 2284026).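 For outcome: spontaneous network firing of rat primary cortical neurons on multiwell microelectrode arrays.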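 Note: percent change per well from pre-dose baseline in spike cross-correlogram half width; hits are a decrease in cross-correlogram half width relative to DMSO.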 In short, it runs like this:
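Primary cortex (rat), MEA, DIV 13/15; compound 0.03-40 uM; 40 min pre + 40 min post at 37 C; spike threshold 8x rms; wells need ≥10 active electrodes; endpoint = % change in cross-correlogram HWHM vs baseline, DMSO negative control.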

A short description of assay [18]: CCTE_Shafer_MEA_acute_synchrony_index: CCTE's Neural Acute Assay for Synchrony, Shafer Lab (AID 2284027).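 Note: network synchrony index of spontaneous spiking in primary rat cortical neurons on MEAs; fitted for loss of signal so actives lower synchrony relative to DMSO.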 In short, it runs like this: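 Acute exposure of rat primary cortical neurons (DIV 13 or 15) at 0.03-40 uM. Synchrony index, 40 min before vs after, as % change relative to DMSO control.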

For `C=CCOC(Cn1ccnc1)c1ccc(Cl)cc1Cl` (stereo not drawn), the compound was classed as inactive in assay [1], in assay [2], in [4], in [5], in [6] and in assay [7]. Moreover, the call in assay [8], in assay [9], in assay [12], in assay [13], in [14] and in [15] was inactive. In addition, the outcome in assay [16] was inactive. Further, the concentration at half-maximal activity (AC50) (in general, the midpoint of the concentration-response curve, whichever way the signal moves) in assay [3] is 6090 nM (active); in assay [10], 2090 nM (active); in assay [11] it was 3320 nM (active); in assay [17], 5570 nM (active); in assay [18], 8510 nM (active).
`O=C(O)C1(C(=O)Nc2ccc(Cl)cc2Cl)CC1`: the result in assay [1], in assay [4], in assay [5] and in [6] was inactive. Besides, in assay [2], the concentration at half-maximal activity (AC50) was 29300 nM (active).
Turning to `OB(O)O`, the call in [3], in assay [4], in [5], in assay [6], in assay [7] and in assay [8] was inactive. The outcome in assay [9], in assay [10], in assay [11], in assay [12], in [13] and in assay [14] was inactive. For the same compound, the compound was called inactive in assay [15], in assay [16], in [17] and in [18].
On to `O=C(Nc1ccc([N+](=O)[O-])cc1Cl)c1cc(Cl)ccc1O`, for which the AC50 was 1360 nM (active) in assay [1]; 114 nM (active) in assay [3]; 621 nM (active) in [7]; 292 nM (active) in [8]; 183 nM (active) in [9]; 269 nM (active) in [10]. In addition, the AC50 in assay [12] was 179 nM (active); in assay [13] it was 370 nM (active); in assay [14], 301 nM (active); in assay [15], 252 nM (active); in [16] it was 77.4 nM (active); in assay [17] it was 1080 nM (active). In addition, the AC50 in assay [18] was 277 nM (active). The outcome in [4], in assay [5] and in assay [11] was inactive.
Consider `CC(C)CCCCCCc1ccc(O)cc1`, for which the result in [1], in assay [2], in [4], in assay [5], in assay [6] and in assay [7] was inactive. Further, the call in assay [8], in assay [12], in assay [13], in assay [14], in assay [15] and in [16] was inactive. In addition, the AC50 is 6030 nM (active) in assay [3]; 7290 nM (active) in assay [9]; 12600 nM (active) in [10]; 32500 nM (active) in assay [11]; 20000 nM (active) in [17]; 16000 nM (active) in assay [18].
`Cc1nn(C)c(Oc2ccccc2)c1C=NOCc1ccc(C(=O)OC(C)(C)C)cc1`: the call in assay [1], in assay [2], in assay [4], in assay [5], in [6] and in assay [7] was inactive. The result in assay [13] and in assay [14] was inactive. The concentration at half-maximal activity (AC50) in assay [2] is 2810 nM (active); in assay [3] it was 4.49 nM (active); in [8], 3080 nM (active); in assay [9] it was 3 nM (active); in assay [10], 3260 nM (active); in [11], 7360 nM (active). The concentration at half-maximal activity (AC50) was 390 nM (active) in [12]; 1500 nM (active) in assay [15]; 3 nM (active) in assay [16]; 4360 nM (active) in [17]; 3270 nM (active) in assay [18].
As to `O=C(O)c1ccccc1`, the call in assay [3], in assay [4], in [5], in assay [6], in [7] and in assay [8] was inactive. For the same compound, the compound was classed as inactive in [9], in assay [10], in assay [11], in assay [12], in [13] and in [14]. Moreover, the compound was classed as inactive in assay [15], in [16], in assay [17] and in assay [18].
